# Assay outcomes as filed in PubChem.
# M18AAP inhibitor: PfM18AAP enzyme inhibition. recombinant PfM18AAP, H-Glu-NHMec fluorogenic cleavage. inhibition, % at 7.35 µM. actives 1.2% (n = 290,000). AID 1822;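 active means inhibition above the campaign mean inhibition over all tested compounds plus 3 SD, cut at about 28% in these data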
# PfG6PD inh: PfG6PD (Plasmodium falciparum) enzyme inhibition. PfGluPho enzyme, NADPH resazurin-diaphorase fluorescence. inhibition, % at 20 µM. AID 504690. actives 0.78% (n = 350,000);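 active means inhibition reaching at least a set limit at 20 µM in the primary screen, cut at about 59% in these data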
# Cardio protect: modulators protecting cardiomyocytes from myocardial damage; H9c2 cardiomyocytes, H2O2 injury protection, ATPLite, 2 h; protection from H2O2 cell death, % at 20 µM; actives 0.63% (n = 360,000); AID 588492;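 active means compounds giving at least 50% protection of heart cells from peroxide-induced death in the single-dose screen, raw or plate-pattern-corrected value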
# PHOSPHO1 inh: inhibitors of human PHOSPHO1 phosphatase | actives 1.1% (n = 290,000) | recombinant PHOSPHO1, absorbance phosphatase assay | Q8TCT1 | inhibition, % at 13.3 µM; in the data active means inhibition above about 60%
# Target sequence (Q8TCT1 whole entry, looked up): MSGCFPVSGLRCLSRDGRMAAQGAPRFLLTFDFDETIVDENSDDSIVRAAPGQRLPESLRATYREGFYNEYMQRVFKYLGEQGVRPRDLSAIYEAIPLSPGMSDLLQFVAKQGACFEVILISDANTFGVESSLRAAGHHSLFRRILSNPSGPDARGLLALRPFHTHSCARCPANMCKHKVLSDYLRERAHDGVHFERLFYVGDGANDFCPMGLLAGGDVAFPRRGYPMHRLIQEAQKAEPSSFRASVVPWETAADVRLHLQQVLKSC
# ALR inh: inhibitors of human sulfhydryl oxidase ALR | AID 485317 | inhibition, % (concentration not given with the values) | P55789 | purified ALR, DTT oxidation, H2O2 HRP-luminol luminescence | actives 3.8% (n = 290,000);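 active means mean replicate inhibition above about 79%, with every replicate also reaching it, limit read from the data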
# A number is an active result; i = inactive; nt = not tested or not shown. Only some compounds are listed: those with a hit (about 5.6% of all), similar ones and a draw of the others.
SMILES,M18AAP inhibitor,PfG6PD inh,Cardio protect,PHOSPHO1 inh,ALR inh
O=C(NCc1ccc(F)cc1)C(c1cccnc1)N(C(=O)c1csnn1)c1ccccc1 (configuration not stated),i,i,i,i,i
CCC(C(=O)N/N=C(\C)c1cccnc1)c1ccccc1 (configuration not stated),i,i,i,i,i
Fc1ccc(-c2nc3ccc(Br)cn3c2Cc2cccc(F)c2)cc1,nt,nt,i,nt,nt
Cc1ccn2c(-c3n[nH]c(=S)n3C)c(C)nc2c1,i,i,i,i,95.2
O=C(O)c1ccc(Nc2nc(-c3ccc([N+](=O)[O-])cc3)nc3ccccc23)cc1,i,i,i,i,i
Cc1ccc(C)c2[nH]c(=O)c(CN(Cc3ccc4c(c3)OCO4)Cc3nnnn3Cc3ccco3)cc12,32,i,60,i,i
CCc1c(O)nc(SCC(=O)Nc2ccccc2OC)[nH]c1=O,i,i,i,i,99
COc1ccc(/C=N/Nc2nc3ccccc3[nH]2)c(OC)c1OC,i,i,i,i,98.5
Cc1ccc(S(=O)(=O)N2CCOCC2)cc1NC(=O)Cn1c(=O)ccn(Cc2ccccc2)c1=O,nt,i,i,nt,nt
CC(=O)Oc1ccc(Cn2c(C)c(C(=O)NCc3ccc4c(c3)OCCO4)sc2=O)cc1,nt,nt,i,nt,nt
CCOc1cc(-c2cc(-c3ccc(C)o3)nc(N)c2C#N)ccc1O,i,i,i,i,80
COc1ccc(-c2cc(C(=O)NC(C)c3ccccn3)c3ccccc3n2)cc1OC (configuration not stated),nt,i,54.8,nt,i
CCN(CC)c1ccc(/C=N/NC(=O)c2ccc3nc[nH]c3c2)c(O)c1,i,i,i,i,97
CSCC[C@H](NC(=O)[C@H](Cc1ccccc1)n1c(=O)[nH]c2ccccc2c1=O)C(=O)N1CCC(C(=O)O)CC1,i,i,i,i,nt
COc1ccc(CN2CCN(c3ccccc3OC)CC2)c(OC)c1,i,i,i,i,i
O=C(CCN1CCCCO1)N1CCCC(Nc2ccc(F)cc2)C1 (configuration not stated),i,i,i,i,95
O=C(Nc1ccc(O)cc1)c1ccc2c(c1)C(=O)N(Cc1ccco1)C2=O,i,i,i,i,100
O=C(NC(Cc1ccccc1)C(=O)O)/C(=C\c1ccc([N+](=O)[O-])cc1)NC(=O)c1ccco1 (configuration not stated),i,i,i,i,i
O=S(=O)(Nc1ccc2c(c1)nc1n2CCN(Cc2ccccc2)C1)c1ccc(Cl)cc1,i,i,i,i,i
Cc1ccc(OCc2n[nH]c(=S)n2-c2ccc(Cl)cc2)cc1,i,i,i,i,nt
c1ccc2c(Nc3ccc(N4CCOCC4)cc3)nc(N3CCOCC3)nc2c1,i,i,i,i,92.4
Nc1cc(=O)[nH]c(SCC(=O)c2ccc(F)cc2)n1,i,i,i,i,98.1
COc1cccc(-c2csc(NC3OC(=O)c4c3ccc(OC)c4OC)n2)c1 (configuration not stated),i,i,i,i,97
O=C(OCc1nnc(-c2ccccc2)o1)C1CCN(C(=O)c2ccc(Cl)cc2)CC1,nt,i,i,nt,nt
C[C@H]1CN([C@@H](C)CO)C(=O)CCCn2nncc2CO[C@H]1CN(C)S(=O)(=O)c1cccs1,nt,i,i,nt,nt
SMILES,M18AAP inhibitor,PfG6PD inh,Cardio protect,PHOSPHO1 inh,ALR inh
Cc1c(O)ccc(/C(Cc2ccc3ccccc3n2)=N\N)c1O,i,i,63,i,i
CC1=C(C(=O)N2CCCCCC2)CC(CC(=O)NCc2ccco2)C(=O)N1Cc1ccccc1 (configuration not stated),nt,nt,i,nt,nt
COc1ccc(CNc2nc3ccccc3n2CCN2CCCCC2)cc1,i,i,i,i,97
COC(=O)Cc1csc(Nc2ccc(F)c(Cl)c2)n1,i,i,i,i,i
O=C(c1ccccc1)N1CCN(Cc2ccccc2)CC1,i,i,i,i,i
CC1CC(C)CN(C(=O)c2ccc3c(c2)N(Cc2ccccc2)CCS3)C1 (configuration not stated),i,i,i,i,nt
CC(C)n1c(CN(C)c2ccccc2)nc2ccccc21,i,i,i,nt,97
Cc1nc2cc(N)ccc2n1C1CCCCC1,i,i,i,i,99.7
CC1CCCN(C(=S)Nc2ccc(Nc3ccccc3)cc2)C1 (configuration not stated),i,i,i,i,99.3
CCN1C(=O)/C(=C/N(C)C)c2ccccc21,i,i,i,i,99.2
CCc1[nH]c(=O)c(C#N)c2c1CCCC2,i,i,i,i,i
COCCN(CCOC)C(=O)c1ccc(CSc2nc3ccccc3s2)cc1,i,i,i,i,91.9
C=CCNc1nnc(SC2CC(=O)N(c3ccc(OCCC)cc3)C2=O)s1 (configuration not stated),i,i,i,99.8,i
CC(C(=O)O)N1C(=O)/C(=C/C=C/c2ccco2)SC1=S (configuration not stated),i,i,i,i,97
CN(C)CCCN1c2ccc(O)cc2Sc2ccc(Cl)cc21,nt,i,i,nt,nt
Cc1oc2cc(Br)c(O)c(Br)c2c1-c1ccccc1,i,i,i,i,i
O=C(Cc1sc(-c2ccccc2)nc1-c1ccccc1)Nc1ccccc1,i,i,i,i,i
